# TGFb SMAD3 inh: TGF-b pathway inhibition; AID 588855; 410,000 compounds, 1.2% hits; Potency, µM (titrated, usually from 46.1 µM), without a hit: at the top dose activity, negative = inhibition, hits mostly inhibitors; HepG2 CAGA-GFP TGF-b/SMAD3 reporter, GFP fluorescence, 18 h; TGF-beta stimulated, 500 pg/mL final; also: potency is read from the fitted curve at half-maximal effect; % is scaled to controls: 0 for no effect and ±100 for the full control effect; nearly all actives have a fitted effect of over 65% in size
#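 Inhibition was scored as loss of TGF-beta-induced (500 pg/mL final, 18 hours, 37 degrees C) GFP in HEPG2 cells carrying a CAGA-GFP reporter, in DMEM with 1% FBS. Well GFP was summed per cell; Activity was normalised to unstimulated and stimulated DMSO wells, then concentration-response fitting.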
# HT1080-NT tox: kills 2HG-producing HT-1080-NT fibrosarcoma cells | 360,000 compounds, 1.6% hits | Potency, µM (titrated, usually from 46.1 µM), for inactives: top-dose activity, negative = less viability, actives largely listed as cytotoxic | HT-1080-NT fibrosarcoma viability, CellTiter-Glo ATP luminescence, 48 h;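 also: NT is the 2HG producing partner of a matched IDH1 knockdown line; potency is read from the fitted curve at half-maximal effect; 0% = DMSO-treated cells and -100% = media-only wells without cells; nearly all actives have a fitted effect of over 55% in size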
#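 Fibrosarcoma NT cells, 750 per well in 5% FBS RPMI, were exposed to compound for 48 hours. Viability: CellTiter-Glo luminescence.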
# HT1080 IDH1KD tx: toxicity to HT-1080 IDH1 knockdown cells (counter line) | HT-1080 IDH1 knockdown viability, ATP luminescence, 48 h | Potency, µM (doses to about 46.1 µM), without a hit: at the highest dose activity, negative = toxicity, most hits filed as cytotoxic | 360,000 compounds, 2% hits | AID 686971;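 also: potency is read from the fitted curve at half-maximal effect; 0% = DMSO wells and -100% = cell-free medium wells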
#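 In this qHTS, HT-1080 cells depleted of IDH1 are exposed for 48 h at 37 °C to compound titrations. Toxicity is scored from CellTiter-Glo luminescence, with DMSO as full viability and medium alone as none.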
# IL-1B inflam inh: inhibitors of inflammasome signaling (IL-1 beta secretion); THP-1 LPS/ATP IL-1B secretion, AlphaLISA, 16 h; hits give low values; 360,000 compounds, 4.7% hits; activity change, % at 57.5 µM; in the data active = activity change below about -50%; inconclusive = mostly about -30% to -49%; also: % is scaled to controls: 0 for no effect and ±100 for the full control effect
#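 Secreted IL-1B measured by AlphaLISA bead assay after 16 h compound exposure of THP-1 cells; compounds (final up to 57.5 uM) added 1 h before LPS (250 ng/mL) and ATP (1.25 mM) stimulation; lower signal means less secretion.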
# Giardia kill: kills Giardia lamblia. Giardia lamblia trophozoite viability. activity change, % at 7.66 µM, hits read low. 340,000 compounds, 0.15% hits. AID 540267; in the data active = activity change below about -80%; inconclusive = between about -30% and that limit;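 also: parasites exposed to compound for two days anaerobically before the ATP read; % is scaled to controls: 0 for no effect and ±100 for the full control effect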
#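 Giardia lamblia trophozoites (100 cells/well) were incubated with compounds for 48 h at 37 deg C under anaerobic conditions. Viability was read as ATP content by one-step luminescence after 15-30 min at room temperature.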
# HepG2 viability: HepG2 cytotoxicity, counter-screen for TGF-b inhibitors | Potency, µM (doses to about 46.1 µM), inactives show at the highest dose activity change, negative = cytotoxicity, usual class: cytotoxic | AID 588856 | HepG2 CAGA-GFP viability, ATP luminescence, 18 h | 410,000 compounds, 0.76% hits; also: potency is read from the fitted curve at half-maximal effect
#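 CellTiter-Glo luminescence gave cytotoxicity after 18 hours at 37 degrees C. The cells were HepG2 CAGA-GFP in 1% FBS DMEM, stimulated with 500 pg/mL TGF-beta after compound addition. %Activity was normalised to no-cell wells (complete cell-killing) and DMSO (no toxicity), and curves were fitted and classified.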
# * hit, by the source's call; ? = inconclusive; / = no result shown; [ ] = dose if it differs, or a comment. Shown are actives, neighbours in structure and some others; about 6.5% of the full set was active somewhere. Unless noted, calls follow the shape of the dose curve; as a rule, active = well fitted curve in the direction sought with a large enough effect; inconclusive = small, poorly fitted or top-dose-only effect, or another doubt; inactive = no such curve, though single readings can be large; an effect the other way counts as inactive or inconclusive.
SMILES,TGFb SMAD3 inh,HT1080-NT tox,HT1080 IDH1KD tx,IL-1B inflam inh,Giardia kill,HepG2 viability
Cc1cccc(NC(=O)c2cc(S(=O)(=O)N3CCCCCC3)cn2C)c1C,0.0%,/,/,/,/,-5.1%
COc1ccc(C(=O)N/C(N)=N/c2nc3ccccc3o2)cc1,-5.9%,?,?,6.7,-4.5,-42.8%
CC(=O)N1CCN(c2cc(N3CCCC3)c(F)cc2[N+](=O)[O-])CC1,-11.8%,-24.2%,-2.3%,-16.8,-5.8,-5.4%
NC(=S)Nc1nc2ccccc2s1,?,-1.3%,14.6µM*,0.0,0.2,8.4%
NC(=O)c1sc2nc3c(c(-c4ccco4)c2c1N)CCCC3,?,7.6%,4.8%,-6.5,1.8,-20.6%
Clc1ccc(CN=C(Nc2ccccc2)NC2CCCCC2)cc1,?,20.6µM*,16.4µM*,/,27.8,-86.9%
COc1ccc(NS(=O)(=O)c2ccc3[nH]c4c(c3c2)CCCC4)cc1Cl,?,/,/,/,/,-109.2%
Cc1ccccc1OCc1occc1C(=O)Nc1cccc(-n2cnnn2)c1,14.1µM*,-29.4%,?,11.4,1.3,-31.5%
O=C(COC(=O)c1ccccc1SCC(=O)NC1CCS(=O)(=O)C1)NC1CCS(=O)(=O)C1 (stereo unspecified),-12.1%,3.1%,4.2%,0.0,-0.4,-2.4%
COc1ccc(C(=O)c2sc(Nc3ccccc3)nc2N)cc1,11.2µM*,-15.7%,-17.7%,-76.9*,-16.9,-53.6%
CC(/C=N\NC(=O)Cn1c(C)nc2ccccc21)=C\c1ccccc1,-18.8%,8.2µM*,20.6µM*,-3.3,14.2,-11.9%
O=C(NCc1ccccc1C(F)(F)F)C1CC(c2ccccc2C(F)(F)F)=NO1 (stereo unspecified),-9.9%,5.8%,-4.6%,-62.2*,-16.8,-7.8%
O=C(O)/C=C/C(=O)NCc1cn(-c2ccccc2)nc1-c1cccc(Br)c1,22.8%,-18.0%,-13.7%,-57.8*,-1.0,-0.4%
Fc1ccc(-n2nnnc2-c2cnc(-c3cccs3)nc2C(F)(F)F)cc1,0.0%,-10.8%,?,-80.5*,-1.0,4.8%
CC1(C(=O)NCc2ccccc2Br)CCN1Cc1ccc(-c2ccccn2)cc1 (stereo unspecified),?,?,?,-28.9,/,-20.4%
CC1=C(CC/C(C)=N/NC(N)=S)C(C)(C)CCC1,-17.4%,6.31µM*,8.91µM*,-2.8,-6.0,-21.0%
Nc1cccc(/C=C/c2ccnc3ccccc23)c1,15.7%,/,/,/,/,4.1%
COc1cccc(C(=O)OCC(=O)N2CCC(Cc3ccccc3)CC2)c1OC,1.7%,1.6%,1.5%,1.4,8.9,4.8%
Cc1cc(C)cc(CC(=O)N2CCC2(C)C(=O)NS(=O)(=O)c2ccc(C#N)cc2)c1 (stereo unspecified),-7.5%,0.0%,4.0%,13.1,/,-8.6%
O=C(c1ccc(CS(=O)Cc2ccc(Cl)cc2)o1)N1CCN(c2ccccn2)CC1 (stereo unspecified),-8.2%,-0.9%,-10.4%,-62.0*,-3.6,-11.9%
C(=N\Nc1ncnc2nc[nH]c12)/c1cccs1,?,-8.2%,-4.5%,-73.8*,-11.4,-30.5%
NC(CO)c1csc(Nc2ccc(C(=O)c3ccccc3)cc2)n1 (stereo unspecified),11.5%,?,-20.0%,?,/,-0.5%
CC(=O)c1ccc(OC2(C)CCN(Cc3ccc(OC(F)(F)F)cc3)C2)cc1 (stereo unspecified),-1.0%,-7.7%,-5.8%,-2.7,/,-18.1%
CC(=O)Nc1ccc(-c2ccnc3c2CC(C)(C(=O)Nc2ccc4c(c2)OCO4)O3)cc1 (stereo unspecified),35.5%,?,?,-51.5*,/,-0.6%
COc1ccccc1C(NC(=O)CC(C)C)c1c(O)ccc2ccccc12 (stereo unspecified),-21.4%,-25.1%,-6.9%,-8.6,-0.4,-4.6%
SMILES,TGFb SMAD3 inh,HT1080-NT tox,HT1080 IDH1KD tx,IL-1B inflam inh,Giardia kill,HepG2 viability
Cc1noc(C)c1COC(=O)c1ccc(F)c(S(=O)(=O)N2CCCCC2)c1,-1.3%,-8.9%,?,26.6,4.2,4.1%
O=C(Nc1ccc([N+](=O)[O-])cc1)C1CC1(c1ccccc1)c1ccccc1 (stereo unspecified),-20.3%,?,?,0.0,56.7,-26.4%
COc1ccc(Oc2c(Cl)cnn(-c3ccc(Cl)c(Cl)c3)c2=O)cc1,-3.4%,18.4µM*,?,-113.3*,10.9,-31.6%
N#CC1=C(N)N2C(=C(C#N)C1c1cccc(Br)c1)Nc1ccccc12 (stereo unspecified),3.16µM*,?,?,-118.6*,8.7,-50.2%
CC1(C)CC(NC(=O)C(=O)NCCc2ccccc2)CC(C)(C)N1,-3.6%,-2.3%,4.1%,18.6,-8.8,-10.6%
O=C(CSc1ccccc1C(=O)NCc1ccccc1)NC1CCCCCCC1,4.0%,4.9%,1.2%,-101.0*,-19.2,0.9%
Cn1nc(-c2ccccc2)c(-c2nc(-c3cccc(C(F)(F)F)c3)no2)c1Cl,1.7%,10.0%,-0.6%,0.1,4.7,-21.6%
Cc1cc(C(=S)N2CCOCC2)c(C)n1-c1ccc(Cl)cc1,-21.8%,3.8%,-1.5%,-18.3,22.7,0.1%
O=C1c2ccccc2C(Nc2ccc(Cl)cn2)N1c1ccccn1 (stereo unspecified),-4.1%,-5.4%,-9.3%,43.0,-29.4,-19.6%
CC1=NOC(=O)/C1=C\c1ccc(-c2ccc(Cl)c(C(=O)O)c2)o1,-0.1%,-20.3%,9.4%,18.3,-2.7,1.7%
O=C(NNC(=O)c1ccccc1-n1cccc1)c1cccc(Cl)c1,-33.8%,7.8%,27.7%,0.0,11.0,0.8%
O=C(Nc1ccc(OC(F)(F)F)cc1)c1[nH]ncc1[N+](=O)[O-],11.2µM*,-22.0%,-11.8%,-3.7,9.5,-36.7%
NC(Cc1ccc(C(F)(F)F)cc1)c1csc(Nc2ccc(S(N)(=O)=O)cc2)n1 (stereo unspecified),?,20.6µM*,?,?,/,-73.7%
N#CCCN1CCN(C(=S)c2ccc(-c3ccc(Cl)c(Cl)c3)o2)CC1,-8.6%,?,?,-53.4*,-27.6,-6.8%
COc1cc(Nc2ncc3c(n2)CCN(C(=O)Nc2ccc(C(C)C)cc2)C3)cc(OC)c1OC,?,20.6µM*,18.4µM*,-2.5,/,-21.8%

# Screening data deposited in PubChem BioAssay by National Center for Advancing Translational Sciences (NCATS).
